Screening data: PubChem, National Center for Advancing Translational Sciences (NCATS)
NPC1 prom act: activators of NPC1 promoter; 320,000 tested, 2.4% active; Potency, µM (doses to about 9.22 µM), for inactives: at the top dose activation, usual class: activators; Huh7 NPC1 promoter luciferase reporter, 24 h; further: % of control where 0% means no effect; nearly all actives have a fitted effect of over 60% in size
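Compounds in DMSO were transferred onto Huh7 NPC1-luciferase reporter cells pre-incubated 2 h; after 24 h at 37 °C, Amplite reagent was dispensed and luminescence recorded 10 min later.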
ELG1 genotox: genotoxicity induction in ELG1-luciferase HEK293T cells | AID 504466 | 330,000 tested, 1.3% active | HEK293T ELG1-luciferase reporter, luminescence, 16 h | Potency, µM (titrated, usually from 46 µM), inactives show at the top dose activity change, positive = activation, hits mostly activators; further: % of control where 0% means no effect; nearly all actives have a fitted effect of over 60% in size
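ELG1-luciferase HEK293T cells, 2,000/well; compound pinned in; 16 hr, 37 °C, 5% CO2; ONE-Glo, 30 min RT; luminescence on CCD imager.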
SMN2 splice enh: enhancers of SMN2 splice variant expression; 210,000 tested, 2.8% active; HEK293 SMN2-luciferase splicing reporter, luminescence, 30-36 h; Potency, µM (top dose mostly 46.1 µM), inactives show top-dose activity change, positive = activation, hits mostly activators; further: % of control where 0% means no effect; nearly all actives have a fitted effect of over 55% in size
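HEK293 cells carry an SMN2 […]–luciferase reporter in which exon 7 inclusion puts luciferase in frame. Cells were plated 10-12 h before compound addition, then incubated 30-36 h at 37C. ONE-Glo luminescence was read; sodium butyrate at 4.5 mM final served as control.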
FLuc modulator: firefly luciferase modulation, counter-screen for miR-21 project; purified FLuc, Km substrates, luminescence inhibition; Potency, µM (titrated, usually from 57.5 µM), for the others: at the highest dose activity change, negative = inhibition, usual class: inhibitors; 360,000 tested, 6.9% active; AID 588342;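 further: plate controls were vehicle for no effect and reference inhibitor for full effect; nearly all actives have a fitted effect of over 55% in size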
Target sequence (P08659 whole entry, looked up): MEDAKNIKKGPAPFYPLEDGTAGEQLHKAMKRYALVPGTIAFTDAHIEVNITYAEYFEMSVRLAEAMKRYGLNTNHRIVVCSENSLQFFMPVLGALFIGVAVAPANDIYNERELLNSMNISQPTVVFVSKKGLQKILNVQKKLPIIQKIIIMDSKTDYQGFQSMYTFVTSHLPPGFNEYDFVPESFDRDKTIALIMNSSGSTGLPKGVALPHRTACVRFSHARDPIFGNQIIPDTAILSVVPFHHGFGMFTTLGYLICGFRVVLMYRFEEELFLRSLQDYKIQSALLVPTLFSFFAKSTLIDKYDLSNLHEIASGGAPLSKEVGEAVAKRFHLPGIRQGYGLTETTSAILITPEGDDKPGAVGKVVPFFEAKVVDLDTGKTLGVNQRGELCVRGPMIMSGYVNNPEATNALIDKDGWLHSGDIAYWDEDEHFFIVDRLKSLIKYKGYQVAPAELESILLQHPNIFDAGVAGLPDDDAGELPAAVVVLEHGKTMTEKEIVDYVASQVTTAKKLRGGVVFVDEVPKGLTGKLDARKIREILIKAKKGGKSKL
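Biochemical qHTS of compounds, final roughly 60 µM downward over six points, against 10 nM purified firefly luciferase using Km concentrations of substrates (10 uM D-luciferin, 10 uM ATP) in Tris acetate pH 7.5 buffer; luminescence output.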
Rab9 prom act: activates the Rab9 promoter | 320,000 tested, 2.8% active | Huh7 Rab9 promoter-luciferase reporter, luminescence, 24 h | Potency, µM (top dose mostly 9.22 µM), without a hit: top-dose activation, negative = inhibition, hits mostly activators; further: % of control where 0% means no effect; nearly all actives have a fitted effect of over 60% in size
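Promoter activation is measured as luciferase luminescence in Huh7 cells stably transfected with a Rab9 promoter–luciferase construct, following 24 h compound exposure at 37 °C and 10 min reagent incubation at ambient temperature.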
Luc counter: Kinase-Glo luciferase inhibition (counter-screen). Kinase-Glo luciferase, ATP luminescence, 8 min. Potency, µM (series often up to 38.3 µM), for the others: top-dose activity change, negative = inhibition, hits mostly inhibitors. AID 1379. Q27757. 200,000 tested, 0.28% active; further: on the % scale 0 is the no-effect control and ±100 the full control effect; nearly all actives have a fitted effect of over 60% in size
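Light output from Kinase-Glo luciferase with luciferin and 10 uM ATP in 50 mM imidazole pH 7.2, KCl, MgCl2, Tween 20, BSA; compound pin-delivered, 8-min ambient incubation, then luminescence read.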
* marks the source's active call; other numbers are inactive results; u = inconclusive; x = no result given; [ ] = dose if it differs, or a comment. The list is not random: actives were taken first. Their share in the collection is about 7.3%. The call rests on the fitted dose curve; in most records, active means well fitted curve in the direction sought with a large enough effect; inconclusive means small, poorly fitted or top-dose-only effect, or another doubt; inactive means no such curve, though single readings can be large; an effect the other way counts as inactive or inconclusive. Potency means the concentration at half of the fitted maximal effect.

SMILES	NPC1 prom act	ELG1 genotox	SMN2 splice enh	FLuc modulator	Rab9 prom act	Luc counter
CCN(CC)S(=O)(=O)c1cccc(C(=O)Nc2nc3cc4c(cc3s2)OCCO4)c1	-3%	-18%	-77%	9.5µM*	-6%	-3%
COc1ccccc1-c1nc(SCC(=O)NCc2ccccc2)c2c(=O)n(C)c(=O)n(C)c2n1	x	x	x	5%	x	x
Cc1ccc(-n2ncc3c(N(C)Cc4ccccc4)ncnc32)cc1	x	x	x	0.67µM*	x	x
Cc1cc(Cl)ccc1Nc1sc(C(=O)c2cc3cc(Cl)ccc3o2)c(N)c1C#N	x	x	-40%[9.22 µM]	x	x	-3%[7.66 µM]
Cc1ccc2cc(/C=N/Nc3nc4ccccc4[nH]3)c(Cl)nc2c1	2.8µM*	u	5µM*	0.085µM*	0.63µM*	6.3µM*
O=[N+]([O-])c1cccc(-c2nnc(-c3ccccc3F)o2)c1	2.5µM*	u	x	12µM*	2µM*	x
O=C(CSc1nnc(CCCOc2ccc(Cl)cc2Cl)o1)Nc1ccc(C(=O)O)cc1	1%	4%	9%	5.4µM*	-6%	2%
Cc1ccc2c(c1)C(N1CCCC1=O)CC(c1ccco1)N2 (configuration not stated)	3.2µM*	u	13µM*	1.2µM*	2.2µM*	11µM*
NC(=O)CSc1nc(C2CC2)nc2sc3c(c12)CCCC3	2.8µM*	9.2µM*	x	1.5µM*	2.5µM*	-22%
Cc1ccc(S(=O)(=O)c2cn(CC(=O)Nc3ccc(F)cc3)c3cc4c(cc3c2=O)OCO4)cc1	x	x	-14%	-1%	x	x
COc1cccc(Nc2ncnc3sc(C)cc23)c1	26%	u	x	17µM*	u	x
CCN(CC(=O)Nc1c(F)cccc1F)C(=O)CNC(=O)c1ccc(C)s1	u	26%	x	15µM*	u	x
CCCCOc1ccc(-c2ncc(N)cn2)cc1	1.8µM*	u	x	6.7µM*	2.8µM*	x
CCCN(CCC)CCNC(=O)c1sc2nc3n(c(=O)c2c1C)CCCCC3	x	x	x	-2%	x	x
CCC(C)NC(=O)C1CCCN(c2nc(C)cc(OC)n2)C1 (configuration not stated)	1%	-1%	2%	0%	-5%	2%
O=C(O)c1ccccc1OCc1nc2ccccc2s1	u	u	x	3.8µM*	11%	x
Cc1cccc(N/C=C/C(=O)c2ccc(Cl)cc2)c1	0.56µM*	u	x	0.67µM*	0.35µM*	x
Cc1cc(C)n(-c2nc(C)c(C)c(=O)n2CC(=O)Nc2ccc(Cl)c(Cl)c2)n1	x	x	x	2%	x	x
CCOc1ccc(C(=O)Nc2cc(NC(=O)c3ccc(OCC)c(Cl)c3)cc(C(=O)O)c2)cc1Cl	-4%	-1%	9%	-20%	-7%	1%
Cc1cc(=O)oc2cc(OCC(=O)N3CCN(c4ccccc4)CC3)c(Cl)cc12	-1%	0%	x	19µM*	2%	x
COc1cc(SC)ccc1C(=O)Nc1ccccc1	8%	u	u	6.7µM*	28%	-1%
CC1CCN(S(=O)(=O)N2CCC(C(=O)NCc3ccccc3Cl)CC2)CC1	x	x	x	-4%	x	x
O=c1cc(-c2ccc(O)cc2)oc2cc(O[C@H]3OC(CO)C(O)C(O)C3O)cc(O)c12 (some centres not stated)	x	x	u	x	x	0%
Cc1nc2ccc(N=NC3=C(O)CCCC3=O)cc2s1	5%	u	u	11µM*	-3%	-14%
CNc1ncc(C(=O)c2ccccc2)s1	u	u	17%	u	u	-3%
SMILES	NPC1 prom act	ELG1 genotox	SMN2 splice enh	FLuc modulator	Rab9 prom act	Luc counter
Cc1ccc(/C=C2/SC(=S)N(CCCC(=O)Nc3cc([N+](=O)[O-])ccc3O)C2=O)cc1	16%	-9%	x	u	-19%	x
Cc1cc(Nc2cnc3ccccc3n2)n(-c2ccccc2)n1	-1%	-3%	-23%	u	-1%	-1%
COc1ccc(CCNc2nc(-c3ccc(OC)c(OC)c3)cc(C(F)(F)F)n2)cc1OC	x	x	-23%	0%	x	x
COc1cc2c(cc1NS(=O)(=O)c1cccc(C#N)c1)n(C)c(=O)n2C	x	x	x	-12%	x	x
Cc1cccc(-n2c3nc(=O)[nH]c(=O)c-3cc3ccc(Cl)cc32)c1C	x	x	-11%	-7%	x	x
Cc1cc(C)n(-c2nnc(NCc3ccc(Cl)cc3)nn2)n1	-5%	7%	-38%	-15%	4%	-1%
CC1Cn2c(C(=O)NCCc3ccc(Cl)cc3)cc3cccc(c32)S1 (configuration not stated)	x	x	x	-2%	x	x
Cc1ccc(Cn2c(SCc3ccc(C(=O)O)cc3)nc3cccnc32)cc1	x	x	-3%	17µM*	x	x
C(=N\n1cnnc1)/c1ccc2ncccc2c1	-6%	0%	-7%	3%	4%	-2%
COc1ccc(CNC(=O)Cc2c(C)c3ccc(O)cc3oc2=O)cc1	x	x	-1%	7.6µM*	x	x
CCOC(=O)CSC1=NC(=O)/C(=C\c2ccc(Cl)cc2)S1	-20%	u	x	11µM*	-8%	-2%
S=c1[nH]ncn1/N=C/c1ccc(Br)cc1	0%	7%	-13%	u	-1%	-1%
CCc1cccc(C)c1NC(=O)COC(=O)Cn1c(C)csc1=O	8%	2%	x	2%	1%	x
O=[N+]([O-])c1ccccc1N/N=C/c1cccc(O)c1O	3.5µM*	10µM*	x	1.5µM*	-8%	x
O=C(c1cc(-c2ccccc2)nc2ccccc12)N1CCCC1	2%	-6%	x	u	-1%	x
O=C(NCc1nc2ccccc2[nH]1)c1cccc(Cl)c1	x	x	-7%	-3%	x	x
C(=N\N=C\c1ccccc1)/c1ccccc1	1%	11%	7%	0.95µM*	21%	-27%
Cn1c(C(=O)NCc2cccnc2)cc2sc(Cl)cc21	-7%	0%	-45%	u	4%	-2%
CCCCc1nc2c(c3c1C[C@H](C)OC3)CN(S(=O)(=O)CCCC)CC2	x	x	0%[9.22 µM]	x	x	-7%[7.66 µM]
CCOC(=O)c1csc(NC(=O)C2CCCCC2)n1	23%	u	u	u	27%	-2%
